# Source: PubChem (National Center for Advancing Translational Sciences (NCATS))
# IP6K1 inh: blocks human inositol hexakisphosphate kinase 1; activity change, % (series mostly up to about 58 µM); AID 1645851; IP6K1 kinase, ADP-Glo luminescence, 2 h; stronger effect = lower value; Q92551; hit rate 0.81% among 140,000; in the data active means activity change below about -25%; further: on the % scale 0 is the no-effect control and ±100 the full control effect
#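 ADP-Glo luminescence measures ADP made by human IP6K1 during a 2 h RT reaction with ATP/IP6 (mix at 1.3 mM/130 uM); top library doses 57.5 and 19.1 uM final.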
# KDM5B inh: inhibitors of human KDM5B histone demethylase; Potency, µM (highest dose often 57.7 µM), usual class: inhibitors; AID 1347165; Q9UGL1; hit rate 2.6% among 220,000; KDM5B demethylase, FDH-coupled NADH fluorescence (FDH is formaldehyde dehydrogenase); further: potency means the concentration at half of the fitted maximal effect; 0% is about no effect; nearly all actives have a fitted effect of over 70% in size
# Target sequence (Q9UGL1 whole entry, looked up): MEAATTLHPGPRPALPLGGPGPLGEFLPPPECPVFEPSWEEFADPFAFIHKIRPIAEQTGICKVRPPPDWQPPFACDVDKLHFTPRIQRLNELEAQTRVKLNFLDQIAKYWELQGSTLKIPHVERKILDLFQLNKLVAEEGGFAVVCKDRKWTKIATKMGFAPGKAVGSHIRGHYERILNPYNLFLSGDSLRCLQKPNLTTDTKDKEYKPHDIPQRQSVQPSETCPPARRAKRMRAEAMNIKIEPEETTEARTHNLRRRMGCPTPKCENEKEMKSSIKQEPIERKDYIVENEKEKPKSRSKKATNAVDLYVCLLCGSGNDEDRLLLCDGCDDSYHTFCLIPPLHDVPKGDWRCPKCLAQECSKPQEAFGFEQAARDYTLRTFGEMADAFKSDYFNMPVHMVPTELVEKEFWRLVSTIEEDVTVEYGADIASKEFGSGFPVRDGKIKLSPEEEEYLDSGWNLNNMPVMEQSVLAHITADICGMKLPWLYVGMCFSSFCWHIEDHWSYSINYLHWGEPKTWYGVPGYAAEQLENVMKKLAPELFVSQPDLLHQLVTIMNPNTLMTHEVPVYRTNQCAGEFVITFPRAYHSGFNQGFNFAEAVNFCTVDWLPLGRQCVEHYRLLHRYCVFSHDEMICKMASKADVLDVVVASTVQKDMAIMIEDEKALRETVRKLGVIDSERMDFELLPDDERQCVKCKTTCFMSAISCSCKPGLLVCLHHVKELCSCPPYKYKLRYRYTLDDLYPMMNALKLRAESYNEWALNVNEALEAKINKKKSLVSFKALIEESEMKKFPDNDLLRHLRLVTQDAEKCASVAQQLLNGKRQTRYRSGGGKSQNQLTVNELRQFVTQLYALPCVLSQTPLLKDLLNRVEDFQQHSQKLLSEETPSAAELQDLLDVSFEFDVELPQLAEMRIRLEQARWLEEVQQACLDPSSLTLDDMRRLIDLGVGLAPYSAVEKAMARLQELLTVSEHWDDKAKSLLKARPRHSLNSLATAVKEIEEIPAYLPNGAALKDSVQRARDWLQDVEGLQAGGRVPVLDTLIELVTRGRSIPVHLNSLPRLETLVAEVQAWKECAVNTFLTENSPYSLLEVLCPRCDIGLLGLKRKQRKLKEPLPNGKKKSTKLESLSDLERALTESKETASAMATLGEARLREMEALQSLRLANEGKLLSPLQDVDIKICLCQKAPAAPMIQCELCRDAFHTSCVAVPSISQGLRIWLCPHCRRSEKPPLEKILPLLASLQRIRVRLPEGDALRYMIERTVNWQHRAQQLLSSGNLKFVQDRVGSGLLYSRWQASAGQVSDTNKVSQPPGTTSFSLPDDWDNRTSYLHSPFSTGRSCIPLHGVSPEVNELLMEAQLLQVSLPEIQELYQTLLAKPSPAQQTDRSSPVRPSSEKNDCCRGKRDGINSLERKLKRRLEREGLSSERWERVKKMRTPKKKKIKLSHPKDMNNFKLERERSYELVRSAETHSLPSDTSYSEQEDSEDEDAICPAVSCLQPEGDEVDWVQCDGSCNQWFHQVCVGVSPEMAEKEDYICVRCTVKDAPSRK
#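 qHTS format, multiple compound concentrations. Buffer 50 mM HEPES pH 7.5/0.01% Tween-20; 200 nM KDM5BΔAP final; 10 min compound preincubation; substrate-mix levels 12.5 µM peptide, 25 µM α-KG, 0.25 mM NAD⁺; 30 min RT; ΔRFU.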
# * hit, by the source's call; i = inactive; u = inconclusive; x = not tested or not shown. Sampled rows, rich in hits. Any-hit rate of the full collection: about 2.8%.
SMILES,IP6K1 inh,KDM5B inh
O=C(NCc1ccncc1)[C@@H]1C[C@@H](c2ccc(F)cc2)N([S+](=O)([O-])c2cccnc2)C1,2,u
COc1cc2c(cc1OC)C1=CC3(C(=O)Nc4ccc(C)cc43)C(C#N)=C(N)N1CC2 (stereo not drawn),x,i
O=C(NCc1nnc2cc(-c3nc(C4CC4)no3)ccn12)c1ccc(F)c(Cl)c1,12,u
COc1cccc(-c2nc3cnccn3c2NCCC(=O)N2CCN(C)CC2)c1,13,28µM*
CC(=O)NC1(C)CCN(Cc2ccc(-c3cccc4ncccc34)cc2)C1 (stereo not drawn),-7,40µM*
COCCN1C(=O)CS(=O)C12CCN(C(=O)c1ccc3cc[nH]c3c1)CC2 (stereo not drawn),-8,18µM*
CCCCn1c(-n2nc(C)cc2C)nc2c1c(=O)n(CC(=O)OC)c(=O)n2C,x,i
CC(C)NC(=O)N(C1CC1)C1CCOC2(CCN(C(=O)NC3CCCCC3)CC2)C1 (stereo not drawn),2,i
CC(Cc1cnccn1)NC(=O)c1ccc2nc(-c3ccc(F)cc3)cn2c1 (stereo not drawn),-4,u
COCc1ccc2c(c1)c(OC(C)(C)C(=O)NC1CCOCC1)nn2CCC(C)C,-2,40µM*
COc1cccc(CCNC(=O)c2c(C)noc2-c2ccc3c(c2)OCO3)c1,4,14µM*
COc1ccc(C(=O)N2CCc3onc(-c4ccc(C(F)(F)F)cc4)c3C2)o1,11,10µM*
Cc1cc(O)c(C)c(C)c1O,13,i
CN(Cc1ccccc1)Cc1nnc2cc(-c3nc(-c4ccccc4)no3)ccn12,19,28µM*
CC(C)NC(=O)N1CCC2(CC1)CC(CC(=O)O)CCO2 (stereo not drawn),5,i
COc1ccc2c(c1)CCN=C2C[C@H]1CN(C(=O)C2CC2)CC[C@H]1CC(=O)O,-7,u
CCCCN(C(=O)c1ccc2c(=O)n3c(nc2c1)CCCCCC3)c1ccccc1,x,i
C#CC(CC)(CC)NC(=O)C1CC(C)=C(C)CC1C(=O)O (stereo not drawn),x,i
O=C1Nc2ccccc2CC12CCN2Cc1ccccc1 (stereo not drawn),-8,i
Cc1nc2ncccn2c1C(=O)N[C@H]1[C@H]2CCO[C@H]2[C@@H]1N(C)C,-1,32µM*
COc1ccc2cc(C(=O)N3CCN4CCS(=O)(=O)N(C5CC5)C(=O)C4C3)[nH]c2c1 (stereo not drawn),0,i
Cn1ncc2c(C(=O)NC3CC3)cc(-c3ccc(F)cc3)nc21,-8,112µM*
Cc1ccc2c(C(=O)NCc3ccccc3Cl)cc(NC(=O)C(C)C)cc2n1,11,14µM*
COCCOc1ccc2c(n1)CCN(C(=O)Cc1cccc(OC)c1)C2,5,i
Cc1ccc(-c2cc3c(=O)n(CC(O)c4ccc(C)c(C)c4)ccn3n2)c(C)c1 (stereo not drawn),0,35µM*
SMILES,IP6K1 inh,KDM5B inh
Cc1cc(C)cc(C(=O)OCCN(C)C2CN(Cc3cn(Cc4ccc([N+](=O)[O-])cc4)nn3)S(=O)(=O)C2)c1 (stereo not drawn),x,i
O=C(NC[C@H]1O[C@@H](CO)[C@@H](O)[C@H]1N1CCN(c2cccc(C(F)(F)F)c2)CC1)c1ccc(C(F)(F)F)cc1,-6,u
CNC(=O)CCn1ncc2cc(OCc3ccccc3-c3ccc(F)c(Cl)c3)ccc21,-2,u
C[S+](=O)([O-])c1ccc(-c2cnc3[nH]cc(CC(=O)N4CCOCC4)c3c2)cc1,-13,u
Cc1ccc(CNC(=O)CC2CCOCC2)cc1C,4,i
Cc1cc(C)c2c(CC(=O)N3C[C@@H]4CCN(C)C[C@]4(C(=O)O)C3)coc2c1,2,i
O=C(NCc1ccco1)N1CCc2nc3cc(-c4ccccc4Cl)[nH]n3c(=O)c2C1,0,14µM*
NC(=O)CCn1cc(CN(CCO)Cc2ccccc2F)c2ccccc21,4,i
CN1CCCC2(C1)CN(Cc1cccnc1)c1ccc(C(=O)NCc3cccs3)cc12 (stereo not drawn),14,i
Cc1cccc(Cn2cc(S(=O)(=O)c3ccc(Cl)cc3)c(=O)c3cc4c(cc32)OCO4)c1,-7,i
COc1cccc(-c2nccc3c(=O)cc(N4CCOCC4)oc23)c1,-3,35µM*
CC(=O)c1ccc(NC(=O)N[C@H]2CO[C@H]3[C@@H]2OC[C@@H]3n2nnnc2-c2ccc(N(C)C)cc2)cc1,3,u
Nc1nc(NCc2ccc(Cl)cc2Cl)cc(C2CC(O)C2)n1 (stereo not drawn),-2,i
CCCN(CCC)c1ccc(NS(=O)(=O)c2ccc(C3CCCCC3)cc2)cc1C(=O)O,x,i
CC(=O)N1CCN(c2cc(-c3noc([C@@H]4CCCN4Cc4ccc(C(F)(F)F)cc4)n3)ccn2)CC1,12,28µM*
CCOCCn1c(=O)n(CCN2C[C@H]3CC[C@H]2C3)c2cc(C(=O)O)cnc21,-12,i
Cc1ccc(NC(=O)c2cc3n(n2)CC(c2ccc(Cl)cc2)OC3)cc1C (stereo not drawn),24,u
N#Cc1cccc(NC(=O)N2CCc3c(nc(-c4ccc(F)cc4)[nH]c3=O)C2)c1,26,20µM*
